The campaign covered roughly 310,000 compounds. About 14,000 (4.5%) showed an effect of 50% or more. The effect is printed as a negative number. What follows is part of a selection rich in strong results, with near analogues and random picks from the rest.
biological target: human ether-à-go-go-related gene (hERG) potassium channel (human, UniProt Q12809); experiment: primary screen, population patch clamp on CHO cells stably expressing hERG; higher = less effect of the substance
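Note: peak tail current of the secondary pulse compared with the same well before compound.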

Chain of human ether-à-go-go-related gene (hERG) potassium channel (Q12809 whole entry, looked up): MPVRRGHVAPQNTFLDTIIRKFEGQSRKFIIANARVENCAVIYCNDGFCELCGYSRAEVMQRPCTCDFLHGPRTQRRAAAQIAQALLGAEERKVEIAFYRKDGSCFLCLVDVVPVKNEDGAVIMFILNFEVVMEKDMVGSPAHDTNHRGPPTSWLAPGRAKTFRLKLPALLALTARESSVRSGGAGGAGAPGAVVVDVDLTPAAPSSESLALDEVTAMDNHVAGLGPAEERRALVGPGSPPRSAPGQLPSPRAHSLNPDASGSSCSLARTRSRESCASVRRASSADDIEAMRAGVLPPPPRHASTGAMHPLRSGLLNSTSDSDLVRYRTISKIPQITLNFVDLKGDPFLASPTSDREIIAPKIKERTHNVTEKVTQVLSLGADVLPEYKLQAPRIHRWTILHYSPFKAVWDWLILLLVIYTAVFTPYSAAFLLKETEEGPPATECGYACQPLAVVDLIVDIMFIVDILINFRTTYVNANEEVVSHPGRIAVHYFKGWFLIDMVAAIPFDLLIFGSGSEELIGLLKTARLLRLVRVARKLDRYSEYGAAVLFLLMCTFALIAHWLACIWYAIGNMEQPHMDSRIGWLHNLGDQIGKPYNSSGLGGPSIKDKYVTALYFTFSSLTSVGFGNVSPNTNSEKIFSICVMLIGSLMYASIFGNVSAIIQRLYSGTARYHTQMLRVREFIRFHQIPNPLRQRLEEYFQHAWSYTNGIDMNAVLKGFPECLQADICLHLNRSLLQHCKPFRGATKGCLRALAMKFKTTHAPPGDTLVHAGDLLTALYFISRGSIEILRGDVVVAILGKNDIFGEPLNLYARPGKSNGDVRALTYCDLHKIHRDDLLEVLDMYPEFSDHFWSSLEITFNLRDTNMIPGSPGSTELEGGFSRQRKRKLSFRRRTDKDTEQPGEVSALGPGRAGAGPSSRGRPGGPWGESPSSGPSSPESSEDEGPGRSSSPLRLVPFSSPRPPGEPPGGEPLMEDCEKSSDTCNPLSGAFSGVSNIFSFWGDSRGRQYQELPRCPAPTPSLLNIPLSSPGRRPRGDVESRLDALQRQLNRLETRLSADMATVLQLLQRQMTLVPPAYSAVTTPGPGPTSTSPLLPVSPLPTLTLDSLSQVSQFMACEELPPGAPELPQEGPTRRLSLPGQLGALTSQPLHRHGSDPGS

Compound | hERG current change (%, negative = inhibition) at 10uM [%]
CCN(CC)S(=O)(=O)c1ccc(OC)c(NC(=O)c2ccc(OC)c([N+](=O)[O-])c2)c1 | -24.4
Cl.OC(COCCC12CC3CC(CC(C3)C1)C2)CN1CCCC1 (stereo not shown) | -30.3
CCOC(=O)CC1C(=O)NCCN1C(=O)c1ccc(C)cc1 (stereo not shown) | 14.9
COc1cc(/C=C2\C(=N)N3N=C(C)SC3=NC2=O)cc(OC)c1OCCOc1ccccc1C | 30.7
O=C(c1ccc(F)cc1)C1CCN(C(=O)Nc2ccc(F)cc2)CC1 | -71.7
Cc1ccc(C)c(N2CCN(C(=O)c3ccc(CS(=O)Cc4ccc(Cl)cc4)o3)CC2)c1 (stereo not shown) | -26.9
COc1ccccc1OCc1cc(C(=O)NCc2ccc(N3CCCC3=O)cc2)no1 | 13.4
Cc1ccc(C(NC(=O)N2CCCC2)C(Cl)(Cl)Cl)cc1F (stereo not shown) | 19.1
CN(C)CCCN(C(=O)c1cc(-c2cccs2)nc2ccccc12)c1nc2ccc(F)cc2s1.Cl | 5.59
O=c1cc(CN2CCN(C/C=C/c3ccccc3)CC2)c2cc(O)c(-c3ccccc3)cc2o1 | 11.6
Cc1ccc(Cn2c(CN(C)Cc3ccccc3)nc3c2c(=O)n(C)c(=O)n3C)cc1 | -21.5
CN1CCN(/N=C/c2c(O)n(Cc3ccc(F)cc3)c(=O)[nH]c2=O)CC1 | 0.78
CSc1nc2sc(-c3ccccc3)cc2c(=O)n1N | 17.4
Cc1ccc(S(=O)(=O)N(C)C)cc1-n1c(SCC(=O)Nc2ccc(F)cc2Cl)nc2ccccc2c1=O | 0.00438
CN1C(=O)C(C)(C)c2cc(S(=O)(=O)N3CCCC(C(=O)NCc4ccccc4Cl)C3)ccc21 (stereo not shown) | 2.18
COc1ccc2occ(C(=O)c3ccc(N=C(C)N(C)C)cc3)c2c1 | -58.8
O=c1c2ccccc2nc(-c2ccc(-c3ccccc3)cc2)n1-c1ccncc1 | -42.9
O=C1NC(=O)C(=Cc2ccc(N3CCN(C(=O)c4ccccc4)CC3)c([N+](=O)[O-])c2)C(=O)N1 | -67.1
Cc1cc(=O)oc(C)c1C(=O)NCc1ccc(F)cc1 | -15.9
COc1ccccc1N1CCN(CC(O)COCc2cccs2)CC1.Cl (stereo not shown) | -19.8
CSc1ccc(CN2CCN(C3CCCC3)C(CCO)C2)cc1 (stereo not shown) | -53.8

Compound | hERG current change (%, negative = inhibition) at 10uM [%]
O=S(=O)(c1ccc(N2CCN(Cc3ccc4c(c3)OCO4)CC2)nc1)N1CCOCC1 | -32.1
CN1CCN(c2ccc(S(=O)(=O)N3CCCCC3)cc2NC(=O)/C=C/c2ccc(Cl)c([N+](=O)[O-])c2)CC1 | -17.4
NS(=O)(=O)c1cccc(NC(=O)CC2(CC(=O)O)CCCC2)c1 | 33.9
Cc1cc(/C=N/n2cnnc2)c(C)n1-c1ccccc1 | -4.02
COCCNC(=S)NC1CC2CCC(C1)N2Cc1ccccc1 (stereo not shown) | 2.78
COc1ccc(S(=O)(=O)Nc2cc3c4c(c2)CC(=O)N4CCC3)cc1C | -4.48
O=C(CN1CCCCCCC1)N/N=C/c1ccc([N+](=O)[O-])o1 | -52.1
COc1ccccc1-c1c(C)nn2c(N3CCCCCC3)cc(C)nc12 | -8.02
O=C(O)C(=O)O.OC(CNCCc1ccc(C(F)(F)F)cc1)COC(c1ccccc1)c1ccccc1 (stereo not shown) | -34.7
CN(C(=O)CN1CCN(c2ccc([N+](=O)[O-])cn2)CC1)c1ccccc1 | -49.1
COC1CCN(C(=O)c2cc(COc3ccc(-n4cncn4)cc3)on2)CC1 | -18.6
O=C(CC1C(=O)NCCN1Cc1ccc(F)c(F)c1)NCCCn1ccnc1 (stereo not shown) | 19
CCc1cc2c(SCC(=O)NC3CCS(=O)(=O)C3)ncnc2s1 (stereo not shown) | -1.87
O=c1c2[nH]c3cccc(Cl)c3c2ncn1CC1CCCO1 (stereo not shown) | -9.51
CCn1c(Cc2ccccc2)nnc1SCc1ccc([N+](=O)[O-])cc1 | -57.1
CCOC(=O)c1cnn(CCOC(=O)c2ccc(F)cc2)c1NC(=O)c1ccc(F)cc1 | -19.4
Cc1nc2ccccn2c1-c1csc(NCc2ccco2)n1 | -74.6
CCCCSCCCNC(=O)c1ccc(CS(=O)(=O)c2ccc(OC)cc2)o1 | -59.6
CCN(CC)c1ccc(/C=N/Nc2nc(C)cc(=O)[nH]2)cc1 | -20.5
Cc1ccc2cc(CCNC(=O)c3ccc4c(c3)OCO4)c(=O)[nH]c2c1C | 4.17
CCOC(=O)c1oc2ccccc2c1CN1CCN(C(=O)c2ccccc2)CC1 | -41.7

Compound | hERG current change (%, negative = inhibition) at 10uM [%]
CC(=O)n1cc([C@@H]2C=C(C(=O)NCc3ccccc3)O[C@H](OCCCCO)C2)c2ccccc21 | -78.3
COc1cc(C(=O)N2CCN(c3ccc(C)cc3C)CC2)cc(OC)c1OC | -19.7
CC(=O)c1ccc(NC(=O)CSc2nnc(-c3ccco3)o2)cc1 | -73.9
O=C(c1cccnc1)N1CCN(c2ccc([N+](=O)[O-])cc2Cl)CC1 | -65
Br.C1=C(c2ccco2)N2CCN=C2S1 | 1.91
Cc1ccc(C)c(Cn2nnc3c(=O)[nH]c(C4CCCN(C(=O)C5CCCCC5)C4)nc32)c1 (stereo not shown) | -51.5
COc1ccc(CNC(=O)CN2C(=O)C3C4C=CC(C4)C3C2=O)cc1 (stereo not shown) | 19.2
COc1ccc(-c2cc3nc(C)c(CCC(=O)NCc4ccc(F)cc4)c(C)n3n2)c(OC)c1 | -60.4
Cc1ccc(C(=O)O)cc1NC(=S)NCCc1ccccc1 | 0.261
OCC1(Cc2ccc(Cl)cc2)CCN(CCCc2ccccc2)CC1 | -83.9
Cc1ccc2c(CN3CCN(S(=O)(=O)c4ccccc4C(F)(F)F)CC3)cc(=O)oc2c1 | -57.3
COc1ccc(CNc2nc3nc(C)c(Cl)c(C)n3n2)cc1OC | -7.54
O=C(c1ccco1)c1cn(Cc2ccc(Cl)cc2)c2ccccc12 | 15.9
OCCNc1nc(Nc2ccc(Cl)cc2)nc(N2CCCC2)n1 | -15.1
COc1ccc2oc(C(=O)OCC(=O)N3CC(C)OC(C)C3)c(C)c2c1 (stereo not shown) | -0.998
COc1ccc(Cl)cc1N1C(=O)C2CCCN2C1c1ccccc1F (stereo not shown) | -0.486
COc1cccc(CN2CCN(Cc3cccc4c3OCO4)CC2CCO)c1 (stereo not shown) | -23.2
Fc1ccc(-c2csc3ncnc(N4CCN(Cc5ccccc5)CC4)c23)cc1 | -2.14
CCc1nnc(NC(=O)CCN2C(=O)CCC2=O)s1 | -8.3

From paper PMC4336329 (PLoS ONE, 2015)
